# Substitutions are numbered along the chain they refer to.
# What was measured:
# Test in all cases: HT-SELEX; high values mean tight binding
# Settings in all cases: protein: recombinant; vector His6-GST; dsDNA, one strand shown
# [1] = biological target: T1, SALL4 ZFC4 WT (HT-SELEX) (Mus musculus, UniProt Q8BX22 870-940)
# T1 sequence: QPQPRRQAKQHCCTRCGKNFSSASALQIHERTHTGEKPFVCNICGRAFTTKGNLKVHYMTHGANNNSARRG
# In short: (§1)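 For each canonical k-mer, binding signal is the read fraction as fold change versus the initial random library. Data came from up to 6 triplicate cycles in which purified recombinant mouse SALL4 zinc finger cluster 4 (residues 870–940, 1 µg) was incubated 10 min at room temperature with library DNA (1.5 µg first cycle, 200 ng later) in 100 µl of 10 mM Tris–HCl pH 7.5, 50 mM NaCl, poly(dI-dC), DTT, followed by Ni2+ bead capture, PCR amplification, MiSeq sequencing and a 6-mer scan.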
# [2] = biological target: T2, SALL4 ZFC4 R900W (HT-SELEX) (Mus musculus, UniProt Q8BX22 870-940, R900W)
# T2 sequence: T1 sequence with R31W
# In short: as §1
# [3] = biological target: T3, SALL4 ZFC4 G921D (HT-SELEX) (Mus musculus, UniProt Q8BX22 870-940, G921D)
# T3 sequence: T1 sequence with G52D
# In short: as §1
Sequence,binding signal [1],binding signal [2],binding signal [3]
AACATG,1.25 ± 0.0212 fold-change vs cycle 0,1.38 ± 0.0255 fold-change vs cycle 0,1.32 ± 0.0877 fold-change vs cycle 0
AGGAAC,0.86 ± 0.0507 fold-change vs cycle 0,1.02 ± 0.0591 fold-change vs cycle 0,1.04 ± 0.0533 fold-change vs cycle 0
GACTGA,0.805 ± 0.0317 fold-change vs cycle 0,0.959 ± 0.0214 fold-change vs cycle 0,0.953 ± 0.0219 fold-change vs cycle 0
ACAATG,1.23 ± 0.0338 fold-change vs cycle 0,1.34 ± 0.0389 fold-change vs cycle 0,1.32 ± 0.0407 fold-change vs cycle 0
ACTCGG,0.394 ± 0.0337 fold-change vs cycle 0,0.467 ± 0.0183 fold-change vs cycle 0,0.588 ± 0.0373 fold-change vs cycle 0
AAGCTT,1.18 ± 0.0611 fold-change vs cycle 0,1.27 ± 0.0133 fold-change vs cycle 0,1.24 ± 0.0566 fold-change vs cycle 0
CCGTGA,0.39 ± 0.0265 fold-change vs cycle 0,0.468 ± 0.0123 fold-change vs cycle 0,0.578 ± 0.0442 fold-change vs cycle 0
TGAAAA,2.04 ± 0.151 fold-change vs cycle 0,1.73 ± 0.0528 fold-change vs cycle 0,1.57 ± 0.0962 fold-change vs cycle 0
ACAGAG,0.763 ± 0.0507 fold-change vs cycle 0,0.916 ± 0.013 fold-change vs cycle 0,0.96 ± 0.0385 fold-change vs cycle 0
ATAAAA,3.85 ± 0.323 fold-change vs cycle 0,2.43 ± 0.199 fold-change vs cycle 0,2.07 ± 0.279 fold-change vs cycle 0
AGAAAT,2.29 ± 0.182 fold-change vs cycle 0,2.02 ± 0.161 fold-change vs cycle 0,1.78 ± 0.161 fold-change vs cycle 0
CATCAG,0.861 ± 0.0198 fold-change vs cycle 0,0.967 ± 0.0193 fold-change vs cycle 0,0.996 ± 0.0231 fold-change vs cycle 0
CTATCC,0.843 ± 0.0485 fold-change vs cycle 0,0.98 ± 0.0213 fold-change vs cycle 0,0.977 ± 0.0393 fold-change vs cycle 0
CCGTAC,0.377 ± 0.0221 fold-change vs cycle 0,0.458 ± 0.015 fold-change vs cycle 0,0.544 ± 0.0408 fold-change vs cycle 0
CTGCTA,0.699 ± 0.028 fold-change vs cycle 0,0.757 ± 0.0335 fold-change vs cycle 0,0.816 ± 0.0523 fold-change vs cycle 0
ATCTTA,2.21 ± 0.106 fold-change vs cycle 0,2.19 ± 0.133 fold-change vs cycle 0,1.92 ± 0.224 fold-change vs cycle 0
ACACCA,0.735 ± 0.0297 fold-change vs cycle 0,0.841 ± 0.0318 fold-change vs cycle 0,0.903 ± 0.0271 fold-change vs cycle 0
CGTTTA,1.06 ± 0.0285 fold-change vs cycle 0,1.15 ± 0.0184 fold-change vs cycle 0,1.12 ± 0.0221 fold-change vs cycle 0
CAATCC,0.816 ± 0.0436 fold-change vs cycle 0,0.939 ± 0.0312 fold-change vs cycle 0,0.973 ± 0.0236 fold-change vs cycle 0
CCTACC,0.45 ± 0.0245 fold-change vs cycle 0,0.53 ± 0.00975 fold-change vs cycle 0,0.625 ± 0.0741 fold-change vs cycle 0
AATTAT,4.89 ± 0.536 fold-change vs cycle 0,2.6 ± 0.249 fold-change vs cycle 0,2.25 ± 0.303 fold-change vs cycle 0
AGGAGG,0.615 ± 0.0373 fold-change vs cycle 0,0.701 ± 0.0545 fold-change vs cycle 0,0.762 ± 0.023 fold-change vs cycle 0
ACGTAG,0.7133 ± 0.00555 fold-change vs cycle 0,0.792 ± 0.0458 fold-change vs cycle 0,0.864 ± 0.0314 fold-change vs cycle 0
CTCACA,0.786 ± 0.0522 fold-change vs cycle 0,0.895 ± 0.0341 fold-change vs cycle 0,0.9459 ± 0.00888 fold-change vs cycle 0
ACGGAC,0.337 ± 0.0313 fold-change vs cycle 0,0.425 ± 0.0312 fold-change vs cycle 0,0.526 ± 0.0575 fold-change vs cycle 0
ACGTAA,1.19 ± 0.0733 fold-change vs cycle 0,1.3 ± 0.0477 fold-change vs cycle 0,1.21 ± 0.0842 fold-change vs cycle 0
CCTAAC,0.883 ± 0.0279 fold-change vs cycle 0,0.976 ± 0.0147 fold-change vs cycle 0,1 ± 0.0113 fold-change vs cycle 0
CATAAG,1.63 ± 0.0634 fold-change vs cycle 0,1.59 ± 0.055 fold-change vs cycle 0,1.45 ± 0.0676 fold-change vs cycle 0
CAATAA,2.18 ± 0.182 fold-change vs cycle 0,1.91 ± 0.101 fold-change vs cycle 0,1.73 ± 0.173 fold-change vs cycle 0
AAAAAC,1.45 ± 0.0971 fold-change vs cycle 0,1.49 ± 0.0832 fold-change vs cycle 0,1.42 ± 0.0693 fold-change vs cycle 0
